aSyn rescue: qHTS of alpha-syn Inhibitors; Yeast expressing alpha-synuclein, growth rescue, BacTiter-Glo, 24 h; Potency, µM (highest dose often 46.1 µM), without a hit: at the top dose growth rescue (activation), most hits filed as activators; 370,000 compounds, 0.14% hits; AID 652106, 2013; note: % of control where 0% means no effect; nearly all actives have a fitted effect of over 65% in size
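Screening used galactose-induced yeast with toxic alpha-synuclein levels, exposed to compound for 24 hr at 30 deg C. Cell growth, read with BacTiter-Glo luminescence, gave the measured signal.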
Mito fusion yeast: qHTS Assay for Small Molecule Inhibitors of Mitochondrial Division or Activators of Mitochondrial Fusion; 320,000 compounds, 0.23% hits; Potency, µM (top dose mostly 46.1 µM), inactives show top-dose growth rescue (activation), usual class: activators; S. cerevisiae fusion-defective mutant growth rescue, CellTiterGlo 48 h; note: % of control where 0% means no effect; nearly all actives have a fitted effect of over 45% in size
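Yeast fusion mutant, YPEG (non-fermentable carbon), compound, 48 h at 37C non-permissive; CellTiterGlo added, 10 min RT, luminescence read. Rescued growth = division inhibition.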
GRP78 ERSR act: qHTS for Inducers of the Endoplasmic Reticulum Stress Response (ERSR) in Human Glioma: qHTS; U87-MG GRP78 promoter luciferase reporter, 16 h; Potency, µM, without a hit: at the highest dose activation, hits mostly activators; 420,000 compounds, 0.02% hits; note: series mostly up to about 76 µM; % of control where 0% means no effect; nearly all actives have a fitted effect of over 35% in size
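Stably transfected U87-MG glioma cells carrying a GRP78-based luciferase sensor; 16 h compound incubation. Luminescence end-point read 10 min after Bright-Glo addition at room temperature.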
TDP43 rescue: qHTS of TDP-43 Inhibitors; TDP-43 expressing yeast growth rescue, BacTiter-Glo, 24 h; Potency, µM (titrated, usually from 46.1 µM), for the others: at the top dose growth rescue (activation), actives largely listed as activators; 410,000 compounds, 1.8% hits; AID 652104, 2013; note: % of control where 0% means no effect; nearly all actives have a fitted effect of over 50% in size
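Growth rescue of TDP-43-toxic yeast measured as ATP luminescence (BacTiter-Glo). Cells grown to mid-log in raffinose, induced in galactose at OD600=0.02, exposed to compound 24 hr at 30 deg C.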
AT treatment: qHTS Assay for Identifying a Potential Treatment of Ataxia-Telangiectasia | F2112 A-T fibroblasts, KAP-1 phosphorylation AlphaLISA; neocarzinostatin DNA damage 30 min before lysis | Potency, µM (top dose mostly 57.5 µM), for the others: top-dose activation, most hits filed as activators | 320,000 compounds, 0.19% hits | AID 485349, 2010; note: % of control where 0% means no effect; nearly all actives have a fitted effect of over 45% in size
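hTERT-immortalized A-T patient fibroblasts (F2112), 500 cells/well in OPTI-MEM, 1% FBS, got compounds for 60 min, then NCS for 30 min at 37C. Lysates were then assayed for phospho-KAP-1 by AlphaLISA (anti-pKAP1 donor, anti-KAP1 acceptor beads), 6 hr at 25C.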
Abeta yeast res: qHTS for compounds that reverse cellular toxicity of Amyloid beta (A-beta) peptide in yeast: Primary Screen; Potency, µM (series often up to 46.1 µM), usual class: activators; yeast expressing A-beta42, growth rescue, OD600, 48 h; response scale: 0% DMSO, 100% iron-clioquinol control; 410,000 compounds, 0.063% hits; note: nearly all actives have a fitted effect of over 55% in size
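Yeast A-beta toxicity model in growth medium with pinned compounds, 48 h at 30 C; growth read as absorbance at 600 nm. Normalized to FeCl3/clioquinol equimolar mix (positive) and DMSO (negative).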
* hit, by the source's call; i = inactive; ? = inconclusive; . = no result given. Rows were chosen to be rich in hits. Some 2.1% of all compounds tested hit in one or more screens of this group. Calls come from the whole dose curve; as a rule, active = well fitted curve in the direction sought with a large enough effect; inconclusive = small, poorly fitted or top-dose-only effect, or another doubt; inactive = no such curve, though single readings can be large; an effect the other way counts as inactive or inconclusive. Potency is the fitted concentration of half-maximal effect.

SMILES	aSyn rescue	Mito fusion yeast	GRP78 ERSR act	TDP43 rescue	AT treatment	Abeta yeast res
O=C(NNc1nc2cc3c(cc2s1)OCCO3)c1ccc(F)cc1	0%	1%	0%	10µM*	-2%	?
Cc1ccccc1CN1C(=O)c2ccccc2S(=O)(=O)c2ccc(C(=O)OCC3CCCO3)cc21 (stereo unspecified)	.	.	-2%	8%	.	i
O=C(NCCc1ccc(Cl)cc1)C1(c2ccccc2)CC1	16%	-2%	-2%	14µM*	-3%	i
O=C(CSc1nc2ccccc2o1)NCc1ccc2c(c1)OCO2	0%	2%	2%	14µM*	6%	i
Fc1ccc(-c2noc3ncnc(NC4CCCCC4)c23)cc1	-12%	.	-5%	13%	.	i
COc1cc2c(cc1OC)CN(C(=O)c1ccc(Br)o1)CC2	5%	-6%	-4%	16µM*	-6%	i
CCOc1ccccc1C(=O)Nc1cccc2ccccc12	4%	4%	-5%	?	23%	i
COc1ccc(NC(=O)c2nnn(CC(=O)Nc3ccc4c(c3)OCO4)c2N)cc1OC	-1%	-11%	0%	4%	-1%	i
Cc1cnc(C)c(-c2cc(F)cc3c2OC(CNC(=O)Cc2ccccc2C)C3)n1 (stereo unspecified)	.	.	-5%	.	.	.
COc1ccc(NC(=O)c2cnc[nH]2)cc1	.	.	-1%	-2%	.	i
CC(C)C1C(=O)N(Cc2cn(CCC3OCCO3)nn2)CCS(=O)(=O)N1Cc1ccc(-c2ccncc2)cc1 (stereo unspecified)	-2%	.	-1%	18%	.	i
CCN(CC)S(=O)(=O)c1ccc(Cl)c(NC(=O)COC(=O)C2CCCCC2)c1	16%	7%	-6%	13%	5%	11µM*
COc1ccc(OC)c(Nc2ncnc3c2cnn3-c2cccc(C)c2)c1	-26%	16µM*	-2%	-4%	4%	i
Nc1ccc2c(c1)-c1ccc(F)cc1C2=O	14µM*	.	8%	-17%	.	i
COC(=O)c1ccc2nc(-c3ccc(F)cc3)c(Cc3ccccc3OC)n2c1	-11%	.	.	22µM*	.	i
CCCn1c2ccccc2c2cnn(CC(=O)NCCOC)c(=O)c21	3.5µM*	2%	-6%	-2%	4%	i
Cc1cc(-c2ccc(C)c(S(=O)(=O)NCCc3ccco3)c2)on1	15%	2%	-3%	29%	16%	.
N/C(=N\OC(=O)c1cccc(F)c1)c1ccccn1	-3%	-2%	1%	3.2µM*	13%	i
CCC1C(=O)NCCN1Cc1ccc2c(c1)CN(Cc1ccc3c(c1)OCCO3)CCO2 (stereo unspecified)	.	.	-4%	.	.	.
CN1C(=O)c2ccccc2N(C)C1c1cccs1 (stereo unspecified)	11%	2%	-3%	14%	3%	i
O=C(c1cc(-c2ccc(Cl)s2)nc2ccccc12)N1CCCC1	8%	.	-6%	12%	.	i
CC(C)(C)c1ccc(S(=O)(=O)Nc2noc3ccccc23)cc1	-11%	30%	-3%	20µM*	19%	i
Nc1ncnc2c1ncn2C1CCCC1	-1%	-10%	-4%	25%	12%	i
Cc1cccc(CS(=O)(=O)c2nnc([C@H](Cc3ccccc3)NC(=O)OC(C)(C)C)o2)c1	-29%	1%	-15%	-57%	.	i
O=C(Nc1ncc2c(n1)-c1ccccc1CC2)c1ccccc1	-1%	-3%	1%	13µM*	2%	i
SMILES	aSyn rescue	Mito fusion yeast	GRP78 ERSR act	TDP43 rescue	AT treatment	Abeta yeast res
CCn1c(COc2ccc(Cl)cc2)nnc1SC1CCc2ccccc2C1=O (stereo unspecified)	?	18µM*	-2%	11%	6%	i
Cc1ccc(O)c(C(=O)CC(=O)c2cccc(F)c2)c1	16µM*	23%	-1%	-49%	-2%	i
COc1cc(-c2ccc(C)cc2)cc2c1OCCN(C(=O)CCn1ccc(C)n1)C2	.	.	-3%	.	.	.
O=C1C(=Cc2ccccn2)CCc2ccccc21	1%	.	-4%	18µM*	.	i
Cc1cc(C(=O)NCc2nc(-c3cccc(NC(=O)c4ccccc4)c3)oc2C)nc(C)n1	.	.	-2%	.	.	.
COc1ccc(CNC(=O)C[C@H]2C[C@H](C(=O)N(C(C)C)C(C)C)[C@@]3(C)c4[nH]c5ccc(Cl)cc5c4CCN3C2=O)cc1OC	13%	.	-1%	13µM*	6%	i
Cc1cccc(OCC(=O)Nc2nonc2-c2ccc(Br)cc2)c1C	.	.	.	21%	.	i
O=C1/C(=C/c2cccc([N+](=O)[O-])c2)CCc2ccccc21	5%	6%	-1%	22µM*	21%	i
Cc1ccc(S(=O)(=O)Nc2ccc3nc(C)sc3c2)c(C)c1	5%	11%	-4%	13µM*	-16%	i
O=C(/C=C/c1cccs1)Nc1cccc(NC(=O)/C=C/c2cccs2)n1	-8%	14µM*	-6%	7.9µM*	-1%	i
COc1ccc(-c2csc(Nc3cc(C)ccn3)n2)cc1OC	-25%	-12%	-2%	14µM*	14%	i
CCOC(=O)C1(C(N)=O)OC1(c1ccc(Cl)cc1)c1ccccc1Cl (stereo unspecified)	8%	.	-8%	-3%	.	i
COc1ccc([N+](=O)[O-])cc1NC1C2CC3CC(C2)CC1C3 (stereo unspecified)	-20%	-1%	-2%	-2%	-5%	i
CC(=O)c1c(C)[nH]c(C(=O)OCc2cccc(C)c2)c1C	-16%	35µM*	2%	?	3%	i
CN(c1ccccc1C(=O)Nc1cccc([N+](=O)[O-])c1)S(=O)(=O)c1ccccc1	2%	12%	-1%	22µM*	3%	i
CC(C)(C)n1ncc2c(=O)n(Cc3ccc(C#N)c(F)c3)cnc21	.	.	-1%	.	.	.
O=S1(=O)CCOC[C@H](c2ccccc2)N1Cc1ccc(Cl)c(Cl)c1	.	.	-5%	.	.	.
CCOC(=O)c1ccc(N2C(=O)Cc3cc(OCC)c(OCC)cc3C2c2ccccc2)cc1 (stereo unspecified)	.	.	-2%	19%	.	i
COc1cccc(S(=O)(=O)Nc2noc3ccccc23)c1	0%	7%	-4%	?	-13%	i
